The values below come from PubChem BioAssay.

“And” between values parts separate entries of the source, which are not always exact repeats. Identical values can stand only once. More than one record can exist for a structure, and the calls need not agree. The source made the active and inactive calls.

Experiment [1] can be described thus: optical density shifts of acrAB sulA E. coli – strain DRC41, OD650, 48 h, E. coli filamentation inducer project, primary screen (AID 1152).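 Note: E. coli MC1000 strain DRC41 lacking acrAB efflux pump and sulA.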 Conditions: higher = more signal, called active from +8 up or from −8 down.
Experiment [2] can be described thus: probe aLefty1 binding on compound microarray – biochemical, small-molecule microarray, 635/667 nm fluorescence, primary screen (AID 1153).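 Note: score merges spot fluorescence with signal-to-noise ratio from the scanned slide images.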 Conditions: higher = more signal.
Experiment [3] can be described thus: plasmodial surface anion channel blockers, osmotic lysis – cell-based, P. falciparum Indochina, OD700, 1 h, primary screen (AID 1154). The settings on record: P. falciparum Indochina infected RBC osmotic lysis, higher = more signal, called active from +8 up or from −8 down.
Experiment [4] can be described thus: plasmodial surface anion channel blockers, osmotic lysis – cell-based, P. falciparum Indochina, OD700, 2 h, primary screen (AID 1155).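 Note: lysis reports solute entry through the parasite surface anion channel PSAC.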 The settings on record: P. falciparum Indochina infected erythrocytes, higher = more signal, called active from +8 up or from −8 down.
Experiment [5] can be described thus: changes in parasitized red cell lysis, either direction – P. falciparum Indochina, OD700, 3 h, PSAC antagonist project, primary screen (AID 1156). The settings on record: P. falciparum-infected erythrocytes, osmotic lysis, higher = more signal, called active from +8 up or from −8 down.
Experiment [6] can be described thus: plasmodial surface anion channel blockers, osmotic lysis – cell-based, P. falciparum Indochina, OD700, 18 h, primary screen (AID 1157). The settings on record: P. falciparum Indochina infected erythrocytes, osmotic lysis OD700, 18 h; higher = more signal, called active from +8 up or from −8 down.
Experiment [7] is described as follows: S6 kinase pathway phospho-S6 level changes – cell-based, A549, cytoblot, luminescence, serum-stimulated, primary screen (AID 1158).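 Note: serum-stimulated A549 lung adenocarcinoma cells; signal is phosphorylated S6 detected by cytoblot immunostaining with HRP secondary.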 The settings on record: 5 h, higher = more signal.
The target in experiment [8] is NADPH oxidase 2 (Homo sapiens) (UniProt P04839). Briefly: compounds shifting NOX2 Amplex Red fluorescence – cell-based, HEK293-NOX2, PMA-stimulated, NOX inhibitor project, primary screen (AID 1159). Note: test concentration not given here. The settings on record: 45 min, higher = more signal, called active from +8 up or from −8 down.
For experiment [9], the target named is NADPH oxidase 4 (Homo sapiens) (UniProt Q9NPH5). Briefly: compounds shifting NOX4 Amplex Red fluorescence – cell-based, HEK293-NOX4, tetracycline-induced, NOX inhibitor project, primary screen (AID 1160). Conditions: HEK293-NOX4, Amplex Red H2O2 fluorescence, 45 min; higher = more signal, called active from +8 up or from −8 down.
The target in experiment [10] is NADPH oxidase 5 (Homo sapiens) (UniProt Q96PH1). Briefly: compounds shifting NOX5 Amplex Red fluorescence – cell-based, HEK293-NOX5, NOX inhibitor project, primary screen (AID 1161). The settings on record: HEK293-NOX5, ionomycin, 45 min, higher = more signal.
Experiment [11] is described as follows: compound effects on lung adenocarcinoma cell viability – A549, calcein-AM fluorescence, 48 h, basal, profiling panel (AID 1162). Note: test concentration not given here. The settings on record: higher = more signal.
The nature of experiment [12]: compound effects on differentiated 3T3-L1 adipocyte viability – cell-based, 3T3-L1 adipocytes, calcein-AM fluorescence, 48 h, basal, profiling panel (AID 1163). Note: test concentration not given here. Conditions: 3T3-L1 adipocytes viability, higher = more signal.
Experiment [13] in a line: compound effects on hepatocellular carcinoma cell viability – HepG2, calcein-AM fluorescence, 48 h, basal, profiling panel (AID 1164). Note: test concentration not given here. Conditions: higher = more signal.
Experiment [14] in a line: compound effects on multiple myeloma cell viability – MM1S, calcein-AM fluorescence, 48 h, basal, profiling panel (AID 1165).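 Note: viability of MM1S multiple myeloma cells under basal unstimulated conditions; test concentration not given here.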 The settings on record: higher = more signal.
Experiment [15] can be described thus: calcein-AM signal in unstimulated myeloma cells – cell-based, calcein-AM fluorescence, 48 h, PK04 Diversity Set, profiling panel (AID 1166).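 Note: cells grown under basal conditions without added stimulus; test concentration not given here.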 Conditions: RPMI8226 myeloma viability, higher = more signal.
Experiment [16] in a line: JC-1 mitochondrial signal, unstimulated HepG2 cells – cell-based, JC-1 fluorescence, 24 h, 100 nL compound, profiling panel (AID 1167). Note: test concentration not given here. Conditions: HepG2 mitochondrial potential, higher = more signal.
A short description of experiment [17]: JC-1 mitochondrial signal, unstimulated adipocytes – cell-based, JC-1 fluorescence, 3T3-L1 adipocytes, 24 h, 100 nL compound, profiling panel (AID 1168). Note: test concentration not given here. Conditions: JC-1 mitochondrial fluorescence, higher = more signal, called active from +8 up or from −8 down.
The nature of experiment [18]: JC-1 mitochondrial signal, unstimulated myeloma cells – cell-based, JC-1 fluorescence, RPMI8226, 24 h, 100 nL compound, profiling panel (AID 1169). Note: test concentration not given here. The settings on record: JC-1 mitochondrial potential fluorescence, higher = more signal.
A short description of experiment [19]: JC-1 mitochondrial signal, unstimulated MM1S myeloma – cell-based, JC-1 fluorescence, 24 h, 100 nL compound, profiling panel (AID 1170). Note: test concentration not given here. Conditions: MM1S mitochondrial potential, higher = more signal.
The nature of experiment [20]: resazurin metabolic signal in A549 cells – cell-based, resazurin fluorescence, 24 h, PK04 Diversity Set, profiling panel (AID 1171). Note: test concentration not given here. The settings on record: A549 viability, higher = more signal, called active from +8 up or from −8 down. For orientation: Resazurin is reduced to fluorescent resorufin, in cell work by metabolically active cells.

NADPH oxidase 4 (Homo sapiens), sequence (Q9NPH5 whole entry, looked up): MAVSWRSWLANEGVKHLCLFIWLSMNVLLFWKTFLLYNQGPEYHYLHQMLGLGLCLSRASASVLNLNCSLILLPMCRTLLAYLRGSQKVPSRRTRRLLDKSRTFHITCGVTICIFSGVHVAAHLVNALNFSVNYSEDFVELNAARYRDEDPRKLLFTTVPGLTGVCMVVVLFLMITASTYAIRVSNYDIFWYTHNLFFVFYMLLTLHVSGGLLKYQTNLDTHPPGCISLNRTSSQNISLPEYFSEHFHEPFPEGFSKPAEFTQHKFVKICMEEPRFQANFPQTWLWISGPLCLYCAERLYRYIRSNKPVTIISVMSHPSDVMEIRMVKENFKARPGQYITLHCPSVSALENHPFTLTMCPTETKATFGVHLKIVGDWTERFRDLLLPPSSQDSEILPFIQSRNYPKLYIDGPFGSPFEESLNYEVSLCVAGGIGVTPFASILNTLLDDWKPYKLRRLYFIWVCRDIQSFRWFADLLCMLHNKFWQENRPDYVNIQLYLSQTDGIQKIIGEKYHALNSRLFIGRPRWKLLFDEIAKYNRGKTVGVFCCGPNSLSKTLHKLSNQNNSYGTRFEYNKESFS
NADPH oxidase 2 (Homo sapiens), sequence (P04839 whole entry, looked up): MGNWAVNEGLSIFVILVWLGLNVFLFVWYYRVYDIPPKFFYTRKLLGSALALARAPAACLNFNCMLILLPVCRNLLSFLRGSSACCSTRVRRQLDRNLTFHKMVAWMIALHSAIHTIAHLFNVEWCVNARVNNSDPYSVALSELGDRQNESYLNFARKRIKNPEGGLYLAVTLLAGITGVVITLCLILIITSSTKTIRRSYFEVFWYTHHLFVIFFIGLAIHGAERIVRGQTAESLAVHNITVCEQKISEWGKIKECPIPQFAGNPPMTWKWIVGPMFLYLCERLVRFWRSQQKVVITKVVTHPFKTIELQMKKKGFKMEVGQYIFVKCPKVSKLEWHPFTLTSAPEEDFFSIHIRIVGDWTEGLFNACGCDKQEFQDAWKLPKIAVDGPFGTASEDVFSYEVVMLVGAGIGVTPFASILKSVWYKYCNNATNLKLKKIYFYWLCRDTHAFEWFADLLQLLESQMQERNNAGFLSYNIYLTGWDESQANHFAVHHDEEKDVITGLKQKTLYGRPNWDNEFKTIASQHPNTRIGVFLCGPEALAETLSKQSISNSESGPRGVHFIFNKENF
NADPH oxidase 5 (Homo sapiens), sequence (Q96PH1 whole entry, looked up): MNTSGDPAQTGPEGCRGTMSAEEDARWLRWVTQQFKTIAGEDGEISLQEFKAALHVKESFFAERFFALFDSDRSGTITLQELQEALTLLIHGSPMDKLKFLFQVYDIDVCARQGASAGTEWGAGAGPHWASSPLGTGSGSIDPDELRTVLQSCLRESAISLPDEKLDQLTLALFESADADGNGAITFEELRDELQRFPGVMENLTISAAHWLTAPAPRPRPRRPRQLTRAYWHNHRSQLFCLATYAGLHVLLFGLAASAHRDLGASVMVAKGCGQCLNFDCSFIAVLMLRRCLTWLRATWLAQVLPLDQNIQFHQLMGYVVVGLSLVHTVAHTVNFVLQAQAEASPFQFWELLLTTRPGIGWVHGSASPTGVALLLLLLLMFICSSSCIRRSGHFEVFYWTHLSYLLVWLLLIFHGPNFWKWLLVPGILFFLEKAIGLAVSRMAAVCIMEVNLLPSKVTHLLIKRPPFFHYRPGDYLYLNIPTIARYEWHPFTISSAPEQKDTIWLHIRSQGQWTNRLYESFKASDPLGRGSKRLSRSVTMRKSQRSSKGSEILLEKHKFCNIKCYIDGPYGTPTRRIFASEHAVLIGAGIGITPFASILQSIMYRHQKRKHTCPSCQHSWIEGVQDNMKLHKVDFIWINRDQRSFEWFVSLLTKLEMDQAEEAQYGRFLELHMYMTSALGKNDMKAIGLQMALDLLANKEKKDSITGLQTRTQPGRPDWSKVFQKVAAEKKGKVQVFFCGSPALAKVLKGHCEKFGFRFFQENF

Take `C=CCN(C(=O)C1N(C(C)(C)CO)C(=O)C2C(C(=O)O)C3C=CC21O3)C(C)(C)C` (stereo not given): the z-score in experiment [1] was -0.497 (inactive) and 0.156 (inactive); in experiment [3] it was -0.455 (inactive) and -0.501 (inactive); in [4], 0.222 (inactive) and 0.135 (inactive); in [5], -0.67 (inactive) and -0.452 (inactive); in [6], 0.11 (inactive) and -0.11 (inactive); in experiment [7], -0.356 and -0.316. In addition, the z-score in experiment [8] is 0.849 (inactive) and 0.0709 (inactive); in experiment [9], -1.48 (inactive) and -2.38 (inactive); in [10] it was 0.103 and -0.476; in experiment [11], -0.209 and -0.173; in [12], -0.72 and 0.343; in experiment [13] it was 0.384 and 0.816. In addition, the z-score in experiment [14] is 0.676 and 0.647; in experiment [15], 0.0691 and 0.0574; in [16], -0.896 and 0.142; in experiment [17] it was -0.308 (inactive) and 0.228 (inactive); in [18] it was 0.669 and -0.287; in experiment [19], 0.88 and 0.351. Moreover, the z-score in experiment [20] is -0.777 (inactive) and -0.128 (inactive). The composite z-score in experiment [2] is 0.0026 and -0.316.
For the compound `C[C@@]1([C@@H](NC(=O)Cc2ccccc2)c2ccc(-c3ccccc3)cc2)C[C@H]1C1CCCCC1`, the z-score was -1.01 (inactive) and -1.14 (inactive) and -2.63 (inactive) in experiment [1]; 2.55 (inactive) and 0.584 (inactive) and 10.1 (active) in experiment [3]; -0.208 (inactive) and 0.325 (inactive) and 1.68 (inactive) in experiment [4]; 1.01 (inactive) and 1.19 (inactive) and 0.922 (inactive) in [5]; -1.51 (inactive) and 0.741 (inactive) and 0.644 (inactive) in experiment [6]; 1.28 and -0.396 and -0.729 in [7]. In addition, the z-score is -4.2 (inactive) and -0.505 (inactive) and -1.36 (inactive) in experiment [8]; -5.91 (inactive) and -3.11 (inactive) and -1.7 (inactive) in experiment [9]; -3.09 and 0.173 and 0.832 in experiment [10]; -2.72 and -1.23 and -1.42 in experiment [11]; 0.765 and -0.0714 and -0.863 in experiment [12]; -2.87 and -0.861 and -0.802 in experiment [13]. The z-score in experiment [14] was -2.91 and -1.81 and -2; in experiment [15], -4.81 and -1.41 and -1.24; in experiment [16], -3.9 and -0.895 and 0.848; in experiment [17], 0.111 (inactive) and -0.332 (inactive) and -1.75 (inactive); in experiment [18], -0.936 and -0.586 and -0.431; in experiment [19], -1.71 and 0.0165 and -1.06. Also, the z-score in [20] is -0.609 (inactive) and 3.96 (inactive) and -0.816 (inactive). Further, in experiment [2], the composite z-score is 1.31 and 1.96 and -0.533.
In the case of `CC(CO)N1C(=O)[C@@H]2C3C(=O)OCCC=C[C@H]3OC23C=CCN(Cc2ccccc2)C(=O)[C@@H]13` (stereo not given in full), the z-score in experiment [1] was 0.697 (inactive) and 0.925 (inactive); in experiment [3] it was 3.31 (inactive) and 0.464 (inactive); in experiment [4] it was 1.11 (inactive) and 0.0933 (inactive); in experiment [5], 1.21 (inactive) and 1.05 (inactive); in [6], 0.403 (inactive) and 0.258 (inactive); in experiment [7], -0.388 and -0.526. In addition, the z-score was 1.26 (inactive) and 1.71 (inactive) in [8]; 1.09 (inactive) and -0.409 (inactive) in experiment [9]; 2.15 and 2.85 in experiment [10]; 0.606 and 0.0694 in [11]; 0.888 and 0.458 in experiment [12]; 0.237 and 0.113 in experiment [13]. Moreover, the z-score was 0.34 and 0.311 in experiment [14]; -0.306 and -0.454 in [15]; 0.567 and 0.15 in experiment [16]; 0.932 (inactive) and 0.902 (inactive) in experiment [17]; -0.914 and 0.0338 in [18]; 0.789 and 0.282 in [19]. Further, in [20], the z-score was 0.305 (inactive) and 0.147 (inactive). In addition, in experiment [2], the composite z-score is -0.0162 and 0.132.
As for `COC(=O)CC=C[C@@H](C)[C@@H](CO)NS(=O)(=O)c1ccc(C)cc1`, the z-score in [1] is -0.242 (inactive) and 0.0668 (inactive); in experiment [3] it was -0.577 (inactive) and 5.54 (inactive); in experiment [4], -0.08 (inactive) and 1.47 (inactive); in experiment [5] it was 0.245 (inactive) and 0.644 (inactive); in experiment [6], -0.145 (inactive) and 1.05 (inactive); in experiment [7] it was -0.244 and 0.392. For the same compound, the z-score was -0.132 (inactive) and 0.154 (inactive) in experiment [8]; -0.00804 (inactive) and 0.453 (inactive) in experiment [9]; -0.00181 and 0.301 in experiment [10]; -0.188 and 0.816 in [11]; -0.466 and -0.0209 in experiment [12]; -0.252 and 0.461 in experiment [13]. The z-score in experiment [14] is -0.243 and 0.811; in [15], -0.101 and 0.667; in experiment [16] it was -0.328 and 0.817; in experiment [17], -0.0819 (inactive) and -0.161 (inactive); in [18], -0.827 and 0.601; in experiment [19], -0.0943 and -0.285. For the same compound, the z-score in experiment [20] was 0.827 (inactive) and -0.832 (inactive). Further, in [2], the composite z-score is -0.0971 and -0.148.
